# Laboratory results taken from the supplement of paper PMC8728848.
# Only a selection was taken, and the strongest signals are over-represented in it overall.
# Columns and labels:
# Assay in all cases: glycan array binding signal (z-score within array); higher = stronger binding
# Settings in all cases: glycan notation: IUPAC condensed, linker removed
# Fuc(a1-2)Gal = molecular target: Fuc(a1-2)Gal
# How it was run: (§1)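 Glycan array binding is given as a within-array Z-score, which can be read as non-binding when negative. The arrays, 3228 of them, came from the Consortium for Functional Glycomics database and were retained only where the protein sequence was available. Z-scores were averaged across arrays of the same protein sequence at different concentrations or buffers and across linkers.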
# Fuc(a1-2)Gal6S(b1-4)Glc = molecular target: Fuc(a1-2)Gal6S(b1-4)Glc
# How it was run: as §1
# [1] = molecular target: Fuc(a1-3)[Gal(b1-4)]GlcNAc(b1-2)Man(a1-6)[Gal(b1-4)GlcNAc(b1-2)Man(a1-3)]Man(b1-4)GlcNAc(b1-4)GlcNAc
# How it was run: as §1
# Fuc(b1-3)GlcNAc = molecular target: Fuc(b1-3)GlcNAc
# How it was run: as §1
# Gal(a1-3)Gal(b1-3)GlcNAc = molecular target: Gal(a1-3)Gal(b1-3)GlcNAc
# How it was run: as §1
# Gal(a1-4)Gal(b1-4)GlcNAc = molecular target: Gal(a1-4)Gal(b1-4)GlcNAc
# How it was run: as §1
# [2] = molecular target: Gal(b1-3)GlcNAc(b1-3)Gal(b1-4)GlcNAc
# How it was run: as §1
# [3] = molecular target: Gal3S(b1-3)[Fuc(a1-4)]GlcNAc
# How it was run: as §1
# Gal4S(b1-4)GlcNAc = molecular target: Gal4S(b1-4)GlcNAc
# How it was run: as §1
# Gal6S(b1-4)GlcNAc6S = molecular target: Gal6S(b1-4)GlcNAc6S
# How it was run: as §1
# GalNAc(a1-3)Gal = molecular target: GalNAc(a1-3)Gal
# How it was run: as §1
# [4] = molecular target: GalNAc(b1-3)Gal(a1-4)Gal(b1-4)GlcNAc(b1-3)Gal(b1-4)Glc
# How it was run: as §1
# Glc(a1-4)Glc = molecular target: Glc(a1-4)Glc
# How it was run: as §1
# [5] = molecular target: GlcNAc(b1-3)[GlcNAc(b1-6)]GalNAc
# How it was run: as §1
# GlcNAc3Prop(b1-4)GlcNAc = molecular target: GlcNAc3Prop(b1-4)GlcNAc
# How it was run: as §1
# Kdn(a2-3)Gal(b1-3)GlcNAc = molecular target: Kdn(a2-3)Gal(b1-3)GlcNAc
# How it was run: as §1
# [6] = molecular target: Man(a1-2)Man(a1-2)Man(a1-6)[Man(a1-3)]Man
# How it was run: as §1
# Man(a1-3)[Man(a1-6)]Man = molecular target: Man(a1-3)[Man(a1-6)]Man
# How it was run: as §1
# [7] = molecular target: Man(a1-3)[Man(a1-6)]Man(a1-6)[Man(a1-2)Man(a1-3)]Man(b1-4)GlcNAc(b1-4)GlcNAc
# How it was run: as §1
# [8] = molecular target: Man(a1-3)[Man(a1-6)]Man(a1-6)[Man(a1-3)]Man(b1-4)GlcNAc(b1-4)GlcNAc
# How it was run: as §1
# Man(a1-6)Man = molecular target: Man(a1-6)Man
# How it was run: as §1
# [9] = molecular target: Neu5Ac(a2-3)Gal(b1-3)GalNAc(b1-4)[Neu5Ac(a2-3)]Gal(b1-4)Glc
# How it was run: as §1
# [10] = molecular target: Neu5Ac(a2-3)Gal(b1-3)GlcNAc(b1-3)Gal(b1-3)GlcNAc
# How it was run: as §1
# [11] = molecular target: Neu5Ac(a2-3)Gal(b1-3)[Fuc(a1-4)]GlcNAc
# How it was run: as §1
# [12] = molecular target: Neu5Ac(a2-3)Gal(b1-3)[Neu5Ac(a2-3)Gal(b1-4)]GlcNAc
# How it was run: as §1
# [13] = molecular target: Neu5Ac(a2-3)Gal(b1-3)[Neu5Ac(a2-6)]GalNAc
# How it was run: as §1
# Neu5Ac(a2-3)Gal(b1-4)Glc = molecular target: Neu5Ac(a2-3)Gal(b1-4)Glc
# How it was run: as §1
# [14] = molecular target: Neu5Ac(a2-3)Gal(b1-4)GlcNAc(b1-2)Man(a1-3)[Neu5Ac(a2-6)Gal(b1-4)GlcNAc(b1-2)Man(a1-6)]Man(b1-4)GlcNAc(b1-4)GlcNAc
# How it was run: as §1
# [15] = molecular target: Neu5Ac(a2-3)Gal(b1-4)GlcNAc(b1-3)Gal(b1-4)[Fuc(a1-3)]GlcNAc
# How it was run: as §1
# [16] = molecular target: Neu5Ac(a2-3)Gal(b1-4)GlcNAc6S
# How it was run: as §1
# [17] = molecular target: Neu5Ac(a2-3)Gal(b1-4)[Fuc(a1-3)]GlcNAc(b1-6)[Neu5Ac(a2-3)Gal(b1-3)]GalNAc
# How it was run: as §1
# [18] = molecular target: Neu5Ac(a2-3)Gal(b1-4)[Fuc(a1-3)]GlcNAc6S
# How it was run: as §1
# [19] = molecular target: Neu5Ac(a2-3)[GalNAc(b1-4)]Gal(b1-4)Glc
# How it was run: as §1
# [20] = molecular target: Neu5Ac(a2-6)Gal(b1-4)GlcNAc(b1-2)Man(a1-6)Man(b1-4)GlcNAc(b1-4)GlcNAc
# How it was run: as §1
# [21] = molecular target: Neu5Ac(a2-6)Gal(b1-4)GlcNAc(b1-2)Man(a1-6)[Man(a1-3)]Man(b1-4)GlcNAc(b1-4)GlcNAc
# How it was run: as §1
# [22] = molecular target: Neu5Ac(a2-8)Neu5Ac(a2-3)Gal(b1-4)Glc
# How it was run: as §1
# [23] = molecular target: Neu5Ac(a2-8)Neu5Ac(a2-8)Neu5Ac(a2-3)Gal(b1-4)Glc
# How it was run: as §1
# [24] = molecular target: Neu5Ac9Ac(a2-6)Gal(b1-4)GlcNAc
# How it was run: as §1
# Neu5Gc(a2-3)Gal(b1-4)Glc = molecular target: Neu5Gc(a2-3)Gal(b1-4)Glc
# How it was run: as §1
binder,measurement,setting,value
"Spy0252 (Streptococcus pyogenes), Q9A1I9_STRP1 (protein) MNMKKLASLAMLGASVLGLAACGGKSQKEAGASKSDTAKTEITWWAFPVFTQEKAEDGVGTYEKKLIAAFEKANPEIKVKLETIDFTSGPEKITTAIEAGTAPDVLFDAPGRIIQYGKNGKLADLNDLFTEEFTKDVNNDKLIQASKAGDTAYMYPISSAPFYMALNKKMLKDAGVLDLVKEGWTTDDFEKVLKALKDKGYNPGSFFANGQGGDQGPRAFFANLYSSHITDDKVTKYTTDDANSIKAMTKISNWIKDGLMMNGSQYDGSADIQNFANGQTSFTILWAPAQPGIQAKLLEASKVDYLEIPFPSDDGKPELEYLVNGFAVFNNKDEQKVAASKTFIQFIADDKEWGPKNVVRTGAFPVRTSYGDLYKDKRMEKIAEWTKFYSPYYNTIDGFAEMRTLWFPMVQAVSNGDEKPEDALKAFTEKANKTIKKTQ",glycan array binding signal (z-score),Fuc(a1-2)Gal,-0.143
same,glycan array binding signal (z-score),Fuc(a1-2)Gal6S(b1-4)Glc,-0.255
same,glycan array binding signal (z-score),[1],-0.236
same,glycan array binding signal (z-score),Fuc(b1-3)GlcNAc,-0.263
same,glycan array binding signal (z-score),Gal(a1-3)Gal(b1-3)GlcNAc,-0.267
same,glycan array binding signal (z-score),Gal(a1-4)Gal(b1-4)GlcNAc,-0.203
same,glycan array binding signal (z-score),[2],-0.267
same,glycan array binding signal (z-score),[3],-0.259
same,glycan array binding signal (z-score),Gal4S(b1-4)GlcNAc,-0.249
same,glycan array binding signal (z-score),Gal6S(b1-4)GlcNAc6S,-0.268
same,glycan array binding signal (z-score),GalNAc(a1-3)Gal,-0.212
same,glycan array binding signal (z-score),[4],5.38
same,glycan array binding signal (z-score),Glc(a1-4)Glc,0.228
same,glycan array binding signal (z-score),[5],-0.259
same,glycan array binding signal (z-score),GlcNAc3Prop(b1-4)GlcNAc,0.218
same,glycan array binding signal (z-score),Kdn(a2-3)Gal(b1-3)GlcNAc,-0.248
same,glycan array binding signal (z-score),[6],-0.258
same,glycan array binding signal (z-score),Man(a1-3)[Man(a1-6)]Man,-0.267
same,glycan array binding signal (z-score),[7],-0.273
same,glycan array binding signal (z-score),[8],-0.271
same,glycan array binding signal (z-score),Man(a1-6)Man,-0.283
same,glycan array binding signal (z-score),[9],-0.256
same,glycan array binding signal (z-score),[10],-0.195
same,glycan array binding signal (z-score),[11],-0.279
same,glycan array binding signal (z-score),[12],-0.223
same,glycan array binding signal (z-score),[13],-0.085
same,glycan array binding signal (z-score),Neu5Ac(a2-3)Gal(b1-4)Glc,5.54
same,glycan array binding signal (z-score),[14],-0.259
same,glycan array binding signal (z-score),[15],6.21
same,glycan array binding signal (z-score),[16],-0.268
same,glycan array binding signal (z-score),[17],-0.157
same,glycan array binding signal (z-score),[18],-0.278
same,glycan array binding signal (z-score),[19],-0.266
same,glycan array binding signal (z-score),[20],-0.277
same,glycan array binding signal (z-score),[21],-0.26
same,glycan array binding signal (z-score),[22],7.23
same,glycan array binding signal (z-score),[23],7.09
same,glycan array binding signal (z-score),[24],-0.248
same,glycan array binding signal (z-score),Neu5Gc(a2-3)Gal(b1-4)Glc,5.2
